From ChEMBL document CHEMBL1157539, “Thousands of chemical starting points for antimalarial lead identification” (Nature, 2010)

What was measured:
Format in all cases: functional
Plasmodium falciparum [1] = experiment: GSK_TCMDC: Inhibition of Plasmodium falciparum 3D7 in whole red blood cells, using parasite LDH activity as an index of growth. Test compounds present at 2uM
Plasmodium falciparum [2] = experiment: GSK_TCMDC: Inhibition of Plasmodium falciparum Dd2 in whole red blood cells, using parasite LDH activity as an index of growth. Test compounds present at 2uM
HepG2 = experiment: GSK_TCMDC: Percent inhibition of human HepG2 cell line. Test compounds present at 10uM.

| SMILES | Inhibition (Plasmodium falciparum [1]) [%] | Inhibition (Plasmodium falciparum [2]) [%] | Inhibition (HepG2) [%] |
| --- | --- | --- | --- |
| O=C(O)C(F)(F)F.O=S(=O)(NCCN1CCCC1)c1cccc(-c2ccc(CNCc3ccc(F)cc3)cc2)c1 | 100 | 41 | 38 |
| Nc1nc2c(ncn2OC[C@H]2COP(=O)([O-])CO2)c(=O)[nH]1.[Na+] | 92 | 32 | 1 |
| [O-][s+]1nc(NCCCN(Cc2cccs2)c2ccccn2)c(NCc2ccccc2)n1 (centres undefined) | 92 | 25 | 10 |
